Source: PubChem
An excerpt weighted towards active compounds, which were near 4.3% of everything screened.
MITF act – MITF TRPM1 promoter activation in melanoma cells; 300,000 compounds, 0.75% hits; SK-MEL-5 TRPM1-promoter luciferase, 24 h; % of positive control, neutral wells = 0; activation, % at 12.5 µM;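 active = mean activation of at least 80% with every replicate also reaching 80%; inconclusive = mean reaches 80% but some replicate falls short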;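 also: 0% = neutral control wells and 100% = parthenolide positive control wells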
MLL AF4-AF9 inh – inhibitors of human MLL-AF4/AF9 interaction; AlphaScreen, biotin-AF4 peptide binding to FLAG-AF9; inhibition, % at 10 µM; 350,000 compounds, 0.47% hits; P42568; AID 651704;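 active = every replicate reaching a set inhibition limit, whatever the replicate mean, cut at about 25% in these data; inconclusive = mean inhibition reaches that limit but some replicates miss it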;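 also: 0% = plate neutral control median and 100% = total signal loss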
Target sequence (P42568 whole entry, looked up): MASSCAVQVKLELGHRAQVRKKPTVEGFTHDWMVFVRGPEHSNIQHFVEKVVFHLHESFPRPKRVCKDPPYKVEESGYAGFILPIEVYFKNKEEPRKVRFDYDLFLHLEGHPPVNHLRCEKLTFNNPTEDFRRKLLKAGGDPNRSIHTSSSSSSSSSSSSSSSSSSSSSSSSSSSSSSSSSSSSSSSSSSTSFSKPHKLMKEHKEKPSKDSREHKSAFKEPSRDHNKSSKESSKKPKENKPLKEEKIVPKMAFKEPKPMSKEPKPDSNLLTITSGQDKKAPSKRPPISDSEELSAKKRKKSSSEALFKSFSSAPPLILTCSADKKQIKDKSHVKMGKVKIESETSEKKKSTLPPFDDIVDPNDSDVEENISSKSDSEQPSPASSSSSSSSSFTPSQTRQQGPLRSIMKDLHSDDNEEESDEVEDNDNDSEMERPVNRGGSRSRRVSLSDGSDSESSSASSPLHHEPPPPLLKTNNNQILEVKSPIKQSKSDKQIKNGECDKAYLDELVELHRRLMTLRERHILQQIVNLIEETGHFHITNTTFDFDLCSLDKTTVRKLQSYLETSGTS
FGF22 binding – shifts melting point of recombinant human FGF22; activity (Tm shift, normalised), % at 9.99 µM; Q9HCT0; 340,000 compounds, 1.5% hits; recombinant FGF22 thermal shift, SYPRO orange fluorescence; percent of sucrose octasulfate shift, DMSO zero;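 active = mean Tm shift, scaled 0 neutral to 100 positive control, at about 1.3% or above, every replicate too, limit read from the data; inconclusive = no clear call, values can overlap the other calls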
esBAF inh – inhibitors of esBAF chromatin remodeling in mouse ES cells | Bmi1-luciferase knock-in reporter, 24 h; 100% = twice the neutral-well signal | reporter increase, % at 12.5 µM | 350,000 compounds, 2% hits | AID 602393; in the data active = activation above about 40%; inconclusive = no clear call, values can overlap the other calls;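 also: 0% = median of the plate's neutral control wells and 100% = double that signal; a rise in the Bmi1 reporter signal indicates esBAF inhibition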
Wnt bcat act – activators of Wnt/beta-catenin signaling; Wnt/beta-catenin reporter cell assay, activator, plate reader; activation, % at 9.35 µM; 300,000 compounds, 1.2% hits; in the data active = activation above about 30%, passing the limit was not always enough; inconclusive = no clear call, values can overlap the other calls;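 also: 0% = neutral control wells and 100% = positive control wells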
SMARCA2 act – activators of SMARCA2 function. MG213 cells, MMTV-luciferase reporter, dexamethasone, overnight. activation, % at 9.1 µM. 370,000 compounds, 1% hits; in the data active = activation above about 7.8%;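 also: 0% = vehicle wells and 100% = reference activator wells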
* hit, by the source's call; ? = inconclusive; . = no result given.

SMILES	MITF act	MLL AF4-AF9 inh	FGF22 binding	esBAF inh	Wnt bcat act	SMARCA2 act
C[C@H]1CN([C@@H](C)CO)C(=O)c2cc(-c3cccnc3)cnc2O[C@H]1CN(C)C(=O)C1CCCCC1	.	.	.	-3	.	.
Cc1ccc(C(=O)NCC(=O)N2CCCC(C(F)(F)F)C2)s1 (stereo unspecified)	16	2	0	.	3	1
N/C(=N\OC(=O)c1cccnc1)c1ccccc1Cl	17	-2	0	74*	9	3
O=C(N[C@@H]1CC[C@@H](CC(=O)N2CCN(c3ccccc3)CC2)O[C@H]1CO)c1ccncc1	.	0	1	-5	.	.
C[C@@H]1CN([C@@H](C)CO)C(=O)Cc2cc(NC(=O)NC3CCCCC3)ccc2O[C@H]1CN(C)Cc1ccncc1	.	-1	0	2	.	.
O=C(NC(=O)c1cccc(F)c1)Nc1nc(-c2ccc(F)cc2)cc(C(F)(F)F)n1	11	-11	44*	.	-1	-1
COc1ccc(C(=O)NN/C(=N/S(=O)(=O)c2ccc(C)cc2)c2ccccc2)cc1	129*	0	0	.	43*	-1
CCOc1ccc(NC(=O)c2ccccc2OC)cc1	12	.	.	22	46*	5
CCN(CC)C(=O)CSc1nnc(-c2cccs2)o1	.	.	.	.	.	3
Cc1cccc(NCCC(=O)c2ccc([N+](=O)[O-])cc2)c1C	14	-3	0	0	-1	0
C[C@H](CO)N1C[C@H](C)[C@@H](CN(C)C(=O)Nc2cccc3ccccc23)Oc2ccc(NC(=O)Cc3ccccc3)cc2CC1=O	.	0	1.6*	-7	.	.
O=C(OCC(=O)N1CCCCCC1)c1cccs1	37	.	.	45*	.	2
O=C(CSC1=NCCS1)Nc1cccc2ccccc12	-7	.	.	-1	-4	0
COc1ccc(-c2ccc3c(c2)O[C@H](CN(C)Cc2ccccc2C(=O)O)[C@@H](C)CN([C@H](C)CO)S3(=O)=O)cc1	.	2	0	2	.	.
Cc1ccc(-n2ncc3c(NCc4cccnc4)ncnc32)cc1C	69	1	0	75*	13	1
Cc1cc(C)nc(NC(=O)c2ccc(Br)s2)n1	.	-1	0	-1	7	1
NC(=O)c1ccc(=O)n(C2OC(CO)C(O)C2O)c1 (stereo unspecified)	2	-4	44*	1	-5	-1
CCC(=O)Nc1ccc(-c2ccc(N3CCC(C)CC3)nn2)cc1	89*	.	.	48*	.	.
O=C(CSc1nnc(-c2ccncc2)o1)Nc1cccc(F)c1	63	3	0	56*	23	0
CCC(CC)NC(=O)Nc1cccc(C)c1C	20	0	43*	.	5	-1
OCc1ccccc1OCCCOc1cccc2cccnc12	53	-4	0	44*	9	3
CCCCCCCCNc1ncnc2[nH]ncc12	6	1	0	-8	-8	-5
COc1ccc(C2CC(c3ccccc3O)=NN2C(=O)c2ccccc2)cc1OC (stereo unspecified)	-6	41*	0	7	-1	-2
COc1ccc(C(=O)Nc2nc3ccccc3s2)cc1OC	78	3	0	78*	-1	-1
O=C(NCCc1cccs1)C1CC(c2ccccc2[N+](=O)[O-])=NO1 (stereo unspecified)	40	.	0	66*	?	7
SMILES	MITF act	MLL AF4-AF9 inh	FGF22 binding	esBAF inh	Wnt bcat act	SMARCA2 act
CC(C)CC(=O)Nc1ccc2c(c1)oc1ccccc12	91*	.	.	62*	.	2
O=C(NCC(=O)N1CCN(Cc2ccccc2)CC1)c1cccs1	46	1	0	49*	-2	5
CCN(CC)S(=O)(=O)c1ccc2oc(Nc3ccccc3)nc2c1	42	5	0	71*	10	3
CC(C)NC(=O)N(C)C[C@H]1Oc2cc(C#CCN(C)C)ccc2S(=O)(=O)N([C@H](C)CO)C[C@@H]1C	.	-1	0	1	.	.
CS(=O)(=O)N1CCCCN2[C@H](C1)[C@@H](c1ccc(-c3cccc(C#N)c3)cc1)[C@@H]2CO	.	-7	0	-1	.	.
CC1=C(C(=O)Nc2cccc([N+](=O)[O-])c2)C2(CCC(C)CC2)OC1=O (stereo unspecified)	4	-4	44*	.	3	-5
Fc1ccc(-n2nnc(-c3cccnc3Cl)n2)cc1	65	-3	0	-2	17	4
CCOC(=O)c1c(C)[nH]c(N=Nc2ccccc2)c1C	71	.	.	89*	.	5
